Each structure is given as a SMILES string. Values joined by “and” are separate entries in the source; they are usually repeats but may differ in a detail not shown here. Identical values can stand only once. Results filed as inconclusive are left out. Active and inactive are the calls of the source. The call rests on the fitted dose curve; in most records, active means well fitted activation curve with a large enough effect; inconclusive means small, poorly fitted or top-dose-only effect; inactive means no such curve, though single readings can be large or run the other way.
Potency means the concentration at half of the fitted maximal effect.

This assay can be described thus: qHTS for small molecules that induce genotoxicity in ELG1 expressing cells: Confirmatory Assay for Cherry-picked Compounds. Further: nearly all actives have a fitted effect of over 35% in size. On activation: % of control where 0% means no effect. To be noted: ELG1-luciferase reporter cells, luminescence, 16 h; series mostly up to 46.1 µM; activation: at the top concentration. The method in brief:
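Cells carrying the ELG1-luciferase reporter were exposed to compound for 16 hr at 37 C, 5% CO2, at 2,000 cells per well. Rise in luciferase activity, read with ONE-Glo after 30 min at room temperature, indicates genotoxic stress.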
(Quantitative high-throughput screening tests each substance at several concentrations.)
Regarding `COCC(C)n1c(C)cc(C(=O)COC(=O)c2cc(=O)[nH]c3ccccc23)c1C` (stereo not drawn), the Potency was 2.23 µM (active).

As for `O=C(c1cc2ccccc2[nH]1)c1cc2cc(O)ccc2[nH]1`, the Potency is 7.05 µM (active).

Consider `Oc1cc(-c2ccc(N3CCCCC3)nc2)cc2cccnc12`, for which the Potency is 25 µM (active).

Regarding `COc1cccc([C@@H]2Oc3ccc(OC)cc3C(=O)[C@H]2OC(=O)NS(=O)(=O)c2ccc(C)cc2)c1`, the Potency is 15.8 µM (active).

For `COc1ccccc1/C=C/c1nc2ccccc2s1`, the Potency is 3.97 µM (active).

As for `COc1ccc(-c2nnc(SC(C)C(=O)Nc3cccc(Cl)c3)o2)cc1` (stereo not drawn), the Potency was 12.5 µM (active).

Regarding `CC(=O)c1cc(F)ccc1OCC(=O)Nc1ccc2c(c1)OCO2`, the Potency is 6.28 µM (active).

On to `O=C(OCC(=O)N1CCCCC1)c1cccs1`, for which the Potency is 14.1 µM (active).

For `O=C(COc1ccccc1Cl)Nc1ccc(-c2nc3ccccc3s2)cc1`, the Potency was 28.1 µM (active).

Turning to `COc1ccc(S(=O)(=O)N2CCCCC2)cc1NC(=O)c1[nH]c(C)c(C(C)=O)c1C`, the Potency is 15.8 µM (active).

With `C(=C\c1ccc2ccccc2n1)/c1ccc2ccccc2n1`, the Potency was 0.792 µM (active).

As to `CC1CCc2nc(-c3cc4ccc(O)cc4oc3=O)sc2C1` (stereo not drawn), the Potency was 1.26 µM (active).

Turning to `O=C(/C=C/C#Cc1cccc(NS(=O)(=O)c2ccccc2)c1)NO`, the Potency is 3.15 µM (active).

As for `CC(=O)OCC1=C[C@H]2[C@@H]3C(C)(C)[C@]3(OC(C)=O)C[C@@H](C)[C@]2(O)[C@@H]2C=C(C)C(=O)[C@@]2(O)C1`, the Potency was 2.23 µM (active).

Take `c1nc(CCO[C@H]2CCCCO2)cc2cc3c(cc12)OCO3`: the Potency is 0.281 µM (active).

As for `Cc1cc(C(=O)COC(=O)c2cccnc2Cl)c(C)n1C`, the Potency was 0.706 µM (active).

For `Oc1ccccc1-c1cc(-c2ccccc2)n[nH]1`, the Potency is 2.23 µM (active).

As for `CN(C)c1ccc(/C=C/c2ccnc3ccc(F)cc23)cc1`, the Potency was 0.354 µM (active).

As for `COc1cc2cc(C)c(SCC(=O)N3CCOCC3)nc2cc1OC`, the “activation” value is 2.87% (inactive).

`Cc1ccc2c(c1)sc1nc(=O)n(-c3ccc(Cl)c(Cl)c3)c(=O)n12`: the “activation” value was 26.4% (inactive).

With `O=C(CSc1ncnc2sccc12)N1CCCCC1`, the Potency was 15.8 µM (active).

For the compound `Cc1cc(C)cc(NC(=O)CCc2nc3sc4c(c3c(=O)[nH]2)CCCC4)c1`, the “activation” value was 15.7% (inactive).

On to `CCOC(=O)N1CCN(C(=O)CSCC(=O)Nc2nc(-c3ccc(-c4ccccc4)cc3)cs2)CC1`, for which the Potency entry was “inactive”.

`Cc1ccc2nc3sc(C(=O)NCc4ccco4)cc3cc2c1`: the Potency was 7.05 µM (active).

Regarding `C(=C\c1nc2ccccc2s1)/c1ccc2c(c1)OCO2`, the Potency was 0.141 µM (active).

As for `Oc1ccc(CCc2ccccc2F)c2cccnc12`, the Potency was 14.1 µM (active).

With `CN(C)c1cccc(C(=O)NNC(=O)CN2C(=O)C3CC=CCC3C2=O)c1` (stereo not drawn), the Potency is 7.91 µM (active).

`CCCCCCC[C@@H](C/C=C/CCC(=O)N(C)C/C(=C/Cl)C/C(=C\C(=O)N1CC(OC)=CC1=O)OC)OC`: the Potency is 1.99 µM (active).

Turning to `Cc1ccccc1-c1nnc(SCC(=O)Nc2cccnc2Cl)o1`, the Potency is 3.15 µM (active).

Take `N#Cc1ccc(-c2ccc(-c3nc4ccccc4c(=O)[nH]3)o2)cc1`: the “activation” value was 13.4% (inactive).

`Cc1c(OCc2ccc([N+](=O)[O-])cc2)ccc2c3c(c(=O)oc12)CCC3`: the Potency is 2.81 µM (active).

Turning to `CC(=O)c1cc2c(cc1NC(=O)CSc1nc3ccccc3o1)OCO2`, the “activation” value is 22% (inactive).

Take `CCC1CCCCN1CCCNC(=O)c1ccc2nc(N3CCC(C)CC3)sc2c1` (stereo not drawn): the Potency was 0.0706 µM (active).

For the compound `COc1cccc(NC(=O)CSc2nnc(-c3ccc(C)cc3)o2)c1`, the Potency was 14.1 µM (active).

`Cc1ccc(NC(=O)c2ccc(OC(=O)c3ccco3)cc2)cc1`: the Potency was 11.5 µM (active) and 14.1 µM (active).

With `Cc1ccc(C(=O)Cn2c3c(sc2=N)CCCC3)cc1`, the Potency is 0.141 µM (active).

Take `Cc1ccc(C)c(N2CCN(C(=O)CCc3nc(-c4cccc(Cl)c4)no3)CC2)c1`: the Potency is 12.5 µM (active).

As for `C=CCn1c(C)cc(C(=O)COC(=O)c2n[nH]c(=O)c3ccccc23)c1C`, the Potency is 2.81 µM (active).

Source of the values: PubChem BioAssay AID720565 (National Center for Advancing Translational Sciences (NCATS), 2013).
